Source: PubChem BioAssay (National Center for Advancing Translational Sciences (NCATS))
AmpC detergent: qHTS Inhibitors of AmpC Beta-Lactamase (assay with detergent). P00811. AmpC hydrolysis of nitrocefin, absorbance 480 nm, 0.01% Triton. Potency, µM (doses to about 114 µM), inactives show at the highest dose activity change, negative = inhibition, usual class: inhibitors. 370,000 compounds, 0.041% hits;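 note: potency is the fitted concentration of half-maximal effect; 0% = no-compound wells and -100% = no-enzyme wells; nearly all actives have a fitted effect of over 25% in size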
Target sequence (P00811 whole entry, looked up): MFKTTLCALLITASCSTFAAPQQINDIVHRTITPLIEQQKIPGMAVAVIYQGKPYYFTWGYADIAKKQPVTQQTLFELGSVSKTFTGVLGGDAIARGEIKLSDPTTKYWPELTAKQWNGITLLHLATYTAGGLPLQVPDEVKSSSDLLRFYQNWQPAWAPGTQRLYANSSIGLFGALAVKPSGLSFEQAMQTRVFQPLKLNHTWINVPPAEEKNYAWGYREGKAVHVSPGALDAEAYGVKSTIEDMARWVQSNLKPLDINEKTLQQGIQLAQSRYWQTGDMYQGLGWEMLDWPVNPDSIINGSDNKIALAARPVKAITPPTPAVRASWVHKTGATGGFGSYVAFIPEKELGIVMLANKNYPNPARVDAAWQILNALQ
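AmpC (5.3 nM in the dispensed reagent) in 20 mM phosphate pH 7.0 with 0.01% (detergent screen) or 0.0001% Triton X-100 was preincubated with compounds for 15 min at room temperature. Nitrocefin was then added from an 800 uM solution, and hydrolysis was followed at 480 nm.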
Shiga inhibitor: A qHTS for Small Molecule Inhibitors of Shiga Toxin. Vero cells, Shiga toxin protein synthesis inhibition reporter. inhibition, % at 38.7 µM. 290,000 compounds, 9.2% hits. AID 2315, 2010; in the data active = inhibition mostly above about 28%, no sharp cut-off; inactive = mostly below about 43%; note: 0% is about no effect
AmpC no deterg: qHTS Inhibitors of AmpC Beta-Lactamase (assay without detergent); AmpC nitrocefin hydrolysis, absorbance 480 nm, 0.0001% Triton; P00811; Potency, µM (doses to about 57.1 µM), without a hit: at the highest dose activity change, negative = inhibition, hits mostly inhibitors; 330,000 compounds, 0.52% hits;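 note: potency is the fitted concentration of half-maximal effect; plate controls were no compound for no effect and no enzyme for full effect; nearly all actives have a fitted effect of over 20% in size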
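AmpC (5.3 nM in the dispensed reagent) in 20 mM phosphate pH 7.0 with 0.01% (detergent screen) or 0.0001% Triton X-100 was preincubated with compounds for 15 min at room temperature. Nitrocefin was then added from an 800 uM solution, and hydrolysis was followed at 480 nm.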
AMA1-RON2 inh: qHTS for Inhibitors of AMA1-RON; Towards Development of Antimalarial Drug Lead: Primary Screen | Potency, µM (top dose mostly 58.2 µM), for the others: at the top dose activity change, negative = inhibition, most hits filed as inhibitors | AlphaScreen AMA1-biotinylated RON2 peptide binding | 360,000 compounds, 0.2% hits | Plasmodium falciparum AMA1 (3D7) - RON2 peptide interaction;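 note: potency is the fitted concentration of half-maximal effect; 0% = vehicle wells and -100% = peptide control; nearly all actives have a fitted effect of over 45% in size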
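AMA1 (3D7) with his tag at 25 nM final met compounds first, then biotinylated RON2 peptide at 25 nM; detection used donor plus acceptor beads, 10 µg/mL apiece, read by AlphaScreen after 30 min at room temperature.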
SARS PLpro yeast: qHTS of Yeast-based Assay for SARS-CoV PLP; S. cerevisiae expressing SARS-CoV PLpro, growth rescue; AID 485353, 2010; Potency, µM (doses to about 32.9 µM), inactives show top-dose activity, positive = growth rescue, actives largely listed as activators; 330,000 compounds, 0.19% hits; calls by dose curve; note: potency is the fitted concentration of half-maximal effect; 0% is about no effect; nearly all actives have a fitted effect of over 55% in size
CHX counter: Cycloheximide Counterscreen for Small Molecule Inhibitors of Shiga Toxin | cell reporter, cycloheximide protein synthesis inhibition counterscreen | max response, % | 300,000 compounds, 12% hits | AID 2314, 2010; in the data active = max response mostly above about 13%, no sharp cut-off; inactive = mostly below about 14%; note: read at 38.3 µM for the half of the compounds with a filed dose; 0% is about no effect
An asterisk follows results filed as active; ? = inconclusive; / = no result shown; [ ] = remark or other dose. The full list was thinned out, with hits kept by preference. Unless noted, calls come from the whole dose curve; as a rule, active = well fitted curve in the direction sought with a large enough effect; inconclusive = small, poorly fitted or top-dose-only effect, or another doubt; inactive = no such curve, though single readings can be large; an effect the other way counts as inactive or inconclusive.

SMILES | AmpC detergent | Shiga inhibitor | AmpC no deterg | AMA1-RON2 inh | SARS PLpro yeast | CHX counter
Cc1ccc(C(=O)Nc2ccc(OCc3ccccc3)cc2)s1 | -9% | 97 | -11% | 5% | 2% | 18*
Cc1ccsc1C(=O)Nc1ccc(C(=O)O)cc1 | -8% | 10 | -18% | -4% | 3% | -1
CCNC(=S)N/N=C(\C)c1ccc2c(c1)OCCO2 | -1% | 49* | -11% | 35%[11.6 µM] | 28% | -3
Cc1nn(-c2ccc(C(=O)O)cc2)c(N)c1-c1ccccc1 | -8% | 23* | -19% | -1% | -3% | 28*
Cc1nnc(NC(=O)C2(c3ccccc3)CCOCC2)s1 | ? | -5 | -3% | 8% | -5% | -5
COc1ccc2[nH]c(=O)c(CN(Cc3ccc(C)cc3)Cc3nnnn3CC3CCCO3)cc2c1 (centres undefined) | ? | 40* | 0% | 2% | 1% | 40*
FC(F)(F)c1cccc(NCc2cn3cccnc3n2)c1 | 7% | -1 | 7% | -18% | 4% | 9
COc1ccc(OC)c(NC(=O)CSc2ccc(-c3cccs3)nn2)c1 | 11% | / | / | / | / | /
CC1=NN(C(=O)COc2ccccc2)C(O)(c2ccccc2)C1 (centres undefined) | -13% | -10 | -27% | 70% | 15% | -2
CCN1C(=O)/C(=C2\SC(N3CCOCC3)=NC2=O)c2ccccc21 | -5% | 4 | -10% | 47% | 2% | -2
CC1(C)Cc2nc3sc4c(=O)[nH]cnc4c3cc2CS1 | -12% | 15 | -18% | -7% | -1% | 10*
COc1ccccc1NC(=O)Nc1ccc(C(N)=O)cc1 | -6% | 19 | -30% | 8% | 1% | 13*
COC(=O)[C@H](CC(C)C)NC(=O)Nc1ccc2c(c1)OCCO2 | ? | 93* | -10% | 5% | -7% | 33*
Cc1nc2ccc(S(=O)(=O)N3CCCCC3)cc2s1 | -10% | 18 | -21% | 19% | -1% | 2
CCc1cc(C(=O)Nc2ccc(OC)nc2)sc1C | -3% | / | 28% | 5% | -8% | /
COc1ccc(/C=N/Nc2snc(SC)c2C#N)cc1OC | -13% | 98* | -23% | -5% | -7% | 35*
C(=C\c1sc(Nc2ccccc2)n[n+]1-c1ccccc1)/c1ccccc1 | / | / | / | 74% | / | /
CC(SC1=NCCS1)C(=O)Nc1nnc(-c2ccc(Cl)cc2)s1 (centres undefined) | ? | 29* | -11% | -2% | 3% | 12*
Cc1ccc2nc(NC(=O)Cn3cc4c(n3)CCCCC4)sc2c1 | ? | 30 | 2.8µM* | 22% | 4% | 16*
COc1c(C(=O)Nc2nccs2)ccc2ccccc12 | 0% | 93* | -7% | -1% | -4% | 38*
CC1CCC(C(=O)NC(C(=O)NCCc2ccc(S(N)(=O)=O)cc2)C(C)C)CC1 (centres undefined) | 4% | 2 | -1% | -4% | 0% | -3
Cc1cc(C)n2nc(C(=O)OCCOc3ccc(Br)cc3)nc2n1 | -3% | -4 | 33% | 0% | -5% | -2
O=C1NC(=O)/C(=C\c2ccc(Oc3ccc([N+](=O)[O-])cn3)cc2)S1 | ? | 42* | -11% | -1% | 20% | 34*
Cc1ccc(NC(=O)COC(=O)c2ccc(-n3nc(C)cc3C)cc2)c(F)c1 | / | / | -1% | 10% | 0% | /
CCOc1ccccc1NC(=O)CCN1CCN(S(=O)(=O)c2ccc(Br)cc2)CC1 | ? | 1 | -5% | 47% | -2% | -3
SMILES | AmpC detergent | Shiga inhibitor | AmpC no deterg | AMA1-RON2 inh | SARS PLpro yeast | CHX counter
COc1ccc(C2=NOC(C(=O)NCc3ccccc3)C2)cc1 (centres undefined) | -13% | 34* | -3% | 16% | -7% | 5
Cc1ccc(CS(=O)(=O)c2ncc(Cl)c(C(=O)Nc3nnc(C(C)C)s3)n2)cc1 | ? | 75* | -32% | 60% | 9% | 52*
COc1ccc(C(NC(=O)C(C)C)c2c(O)ccc3ccccc23)cc1OC (centres undefined) | ? | -9 | -1% | 5% | / | -2
CCOc1cccc(C(=O)Nc2nccs2)c1 | -7% | 69* | -18% | -6% | -56% | 30*
Cc1cc(C)nc(Nc2ncc(O)n2-c2ccc(C)c(Cl)c2)n1 | -2% | -9 | 0.32µM* | 30% | 2% | -1
O=C(Nc1ccc(F)cc1F)NC1CCCCCCC1 | 7% | 96* | -35% | -2% | 0% | 37*
O=S1(=O)[C@H]2C[C@@H]3C=C[C@@]2(CN1Cc1cccc(Cl)c1)O3 | -14% | 15 | 7% | 7% | 6% | 6
Cc1cccc(C(=O)N/N=C/c2ccoc2)c1 | 0% | 78* | -23% | 34% | 3% | 36*
Cc1cccc(NC(=O)CSc2n[nH]c(-c3cccnc3)n2)c1 | 2% | 28 | -30% | -3% | -10% | -4
O=S(=O)(CCc1nc2ccccc2s1)c1ccc(Cl)cc1 | 0% | -11 | -5% | -11% | 0% | -2
NC(=O)c1ccc(NC(=O)COC(=O)/C=C/c2ccc3c(c2)OCO3)cc1 | 2% | 66* | -13% | 2% | 0% | 26*
Cc1c(-c2nc(-c3cccnc3)no2)cccc1[N+](=O)[O-] | -9% | 38 | -18% | 0% | 1% | 24*
NC(CSCc1ccccc1)C(=O)Nc1ccc([N+](=O)[O-])cc1 (centres undefined) | / | / | / | -3% | / | /
Nn1c(SCC(=O)Nc2cccc(F)c2)nnc1C1CCCCC1 | ? | 24 | 3% | 29% | -2% | -1
CCOC(=O)NCCOC(=O)Nc1ccc(Cl)cc1 | 1% | 28 | -15% | 8% | 1% | 11
COc1ccc(NC(=O)c2ccc(NC(=O)c3ccncc3)cc2)cc1 | 2% | -11 | -18% | -2% | -1% | -1
CCCNC(=O)C(C)n1nc(C)c2c(C)n(-c3ccccc3)nc2c1=O (centres undefined) | -2% | / | / | / | / | /
CCOC(=O)Cc1csc(NC(=O)c2cc3c(s2)CCCC3)n1 | ? | 38 | 2% | 12% | 2% | 20
